From PubChem BioAssay (EPA / NIEHS)
Active and inactive are the calls of the source. The calls were made as follows: active = hit-call score of the fitted dose curve at least 0.9, where 1 is the maximum; inactive = score below 0.9.

Key:
Details in all cases: mRNA level, 48 h; actives raise or lower the signal
[1] = read-out: ABC Transporter (ABCB11), ABCB11 (gene 8647); assay: LTEA_HepaRG_ABCB11: Life Technologies and Expression Analysis (LTEA) Assay for ABC Transporter (ABCB11) using HepaRG (AID 2283463)
Procedure, shortened: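 ABCB11 transcript levels quantified by TaqMan qRT-PCR against three housekeeping genes after 48 h chemical exposure of HepaRG cultures. Concentrations up to 100 uM in half-log steps, 0.5% DMSO vehicle; both induction and suppression scored.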

[2] = read-out: ABC Transporter (ABCC2), ABCC2 (gene 1244); assay: LTEA_HepaRG_ABCC2: Life Technologies and Expression Analysis (LTEA) Assay for ABC Transporter (ABCC2) using HepaRG (AID 2283464)
Procedure, shortened: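 HepaRG, 48 h post-plating; serum-free induction medium; cpd 8-pt, 100 uM top, half-log, 0.5% DMSO, duplicate, 48 h. Readout: ABCC2 mRNA by qRT-PCR, norm. ACTB/GAPDH/POLR2A. Bidirectional fit vs DMSO baseline.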

[3] = read-out: Broad substrate specificity ATP-binding cassette transporter ABCG2 (Homo sapiens) (UniProt Q9UNQ0); assay: LTEA_HepaRG_ABCG2: Life Technologies and Expression Analysis (LTEA) Assay for ABC Transporter (ABCG2) using HepaRG (AID 2283465)
Procedure, shortened: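 ABCG2 transcript was quantified by TaqMan qRT-PCR against three housekeeping genes in HepaRG cells. Cells were treated in duplicate for 48 h across an 8-point half-log series up to 100 uM, with 0.5% DMSO vehicle. Gain or loss versus DMSO was fit.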

[4] = read-out: ATP-citrate lyase (ACLY), ACLY (gene 47); assay: LTEA_HepaRG_ACLY: Life Technologies and Expression Analysis (LTEA) Assay for ATP-citrate lyase (ACLY) using HepaRG (AID 2283466)
Procedure, shortened: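 ACLY mRNA quantified by qRT-PCR on Fluidigm arrays against three housekeeping genes, after 48 h chemical treatment of HepaRG cells (top concentration 100 uM, half-log steps, 0.5% DMSO vehicle). Up- or down-regulation fitted relative to DMSO.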

[5] = read-out: Peroxisomal acyl-coenzyme A oxidase 1 (ACOX1) gene, ACOX1 (gene 51); assay: LTEA_HepaRG_ACOX1: Life Technologies and Expression Analysis (LTEA) Assay for Peroxisomal acyl-coenzyme A oxidase 1 (ACOX1) gene using HepaRG (AID 2283467)
Procedure, shortened: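 ACOX1 transcript levels were quantified by TaqMan qRT-PCR against three housekeeping genes after 48 h chemical exposure of differentiated human HepaRG cells. Exposure used eight half-log steps topping at 100 uM, 0.5% DMSO vehicle, in duplicate. Bidirectional curve fits were made relative to DMSO.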

[6] = read-out: Alkaline Phosphatase, Placental (ALPP) gene, ALPP (gene 250); assay: LTEA_HepaRG_ALPP: Life Technologies and Expression Analysis (LTEA) Assay for Alkaline Phosphatase, Placental (ALPP) gene using HepaRG (AID 2283468);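 as to AC50: differentiated human HepaRG liver cells in serum-free induction medium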
Procedure, shortened: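 HepaRG, 48 h plating then 48 h dosing, serum-free induction medium, 0.5% DMSO. 8 conc, half-log, max 100 uM, duplicates. Endpoint: ALPP transcript by qRT-PCR, housekeeping-normalized; gain or loss fitted vs DMSO.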

[7] = read-out: Bcl-2 (BAD) gene, BAD (gene 572); assay: LTEA_HepaRG_BAD: Life Technologies and Expression Analysis (LTEA) Assay for Bcl-2 (BAD) gene using HepaRG (AID 2283469)
Procedure, shortened: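 Read-out: qRT-PCR of BAD mRNA, normalized to three housekeeping genes. Human HepaRG cultures got 48 h chemical exposure in 0.5% DMSO, duplicate eight-point half-log series topping at 100 uM. Gain or loss of signal fitted versus DMSO vehicle.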

[8] = read-out: Bcl-2 (BAX) gene, BAX (gene 581); assay: LTEA_HepaRG_BAX: Life Technologies and Expression Analysis (LTEA) Assay for Bcl-2 (BAX) gene using HepaRG (AID 2283470)
Procedure, shortened: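 Cells were thawed, plated for 48 h, moved to serum-free induction medium and dosed for 48 h (highest concentration 100 uM, half-log steps, 0.5% DMSO). Total RNA was then analysed for BAX expression by qRT-PCR.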

[9] = read-out: adenosine kinase (ADK) gene, ADK (gene 132); assay: LTEA_HepaRG_ADK: Life Technologies and Expression Analysis (LTEA) Assay for adenosine kinase (ADK) gene using HepaRG (AID 2283471)
Procedure, shortened: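 ADK expression quantified by qRT-PCR, normalised to three housekeeping genes, after 48 h exposure of HepaRG cells to eight concentrations (top 100 uM, half-log steps, duplicate, 0.5% DMSO). Up- or down-regulation fitted relative to vehicle.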

[10] = read-out: Alpha-fetoprotein (AFP) gene, AFP (gene 174); assay: LTEA_HepaRG_AFP: Life Technologies and Expression Analysis (LTEA) Assay for Alpha-fetoprotein (AFP) gene using HepaRG (AID 2283472)
Procedure, shortened: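 Chemicals were tested on differentiated HepaRG cells for 48 hours at eight concentrations up to 100 uM, with 0.5% DMSO as vehicle. AFP expression was then quantified by qRT-PCR and analyzed for gain or loss relative to DMSO.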

BCL2L11 (gene 10018) = assay: LTEA_HepaRG_BCL2L11: Life Technologies and Expression Analysis (LTEA) Assay for Bcl-2 (BCL2L11) gene using HepaRG (AID 2283473)
Procedure, shortened: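 Read-out is BCL2L11 transcript level by qRT-PCR, normalized to three housekeeping genes and fitted bidirectionally against 0.5% DMSO vehicle. HepaRG cells received chemicals for 48 h in serum-free induction medium, 100 uM down in half-log dilutions.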

[11] = read-out: Apolipoprotein A-V (APOA5) gene, APOA5 (gene 116519); assay: LTEA_HepaRG_APOA5: Life Technologies and Expression Analysis (LTEA) Assay for Apolipoprotein A-V (APOA5) gene using HepaRG (AID 2283474)
Procedure, shortened: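 Readout is APOA5 transcript level by qRT-PCR on Fluidigm dynamic arrays, normalized to three housekeeping genes. HepaRG cultures received chemicals for 48 h at up to 100 uM (half-log steps, 0.5% DMSO), with gain or loss scored relative to DMSO.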

[12] = read-out: Apoptosis regulator Bcl-2 (Homo sapiens) (UniProt P10415); assay: LTEA_HepaRG_BCL2: Life Technologies and Expression Analysis (LTEA) Assay for Bcl-2 gene using HepaRG (AID 2283475)
Procedure, shortened: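 Plated human HepaRG cells are exposed to test chemicals for 48 h across eight concentrations from 100 uM downward in half-log steps (0.5% DMSO). BCL2 expression is then measured by qRT-PCR with housekeeping normalisation and fitted bidirectionally against vehicle.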

[13] = read-out: Bcl-2 (BID) gene, BID (gene 637); assay: LTEA_HepaRG_BID: Life Technologies and Expression Analysis (LTEA) Assay for Bcl-2 (BID) gene using HepaRG (AID 2283476)
Procedure, shortened: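 Cells are plated, cultured 48 h, switched to serum-free induction medium, then dosed 48 h (100 uM top, half-log steps, 0.5% DMSO). RNA is isolated and BID expression read by qRT-PCR.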

Caspase-3 (Homo sapiens) = Caspase-3 (Homo sapiens) (UniProt P42574); assay: LTEA_HepaRG_CASP3: Life Technologies and Expression Analysis (LTEA) Assay for cysteine-aspartic acid protease (CASP3) using HepaRG (AID 2283477)
Sequence of Caspase-3 (Homo sapiens) (P42574 whole entry, looked up): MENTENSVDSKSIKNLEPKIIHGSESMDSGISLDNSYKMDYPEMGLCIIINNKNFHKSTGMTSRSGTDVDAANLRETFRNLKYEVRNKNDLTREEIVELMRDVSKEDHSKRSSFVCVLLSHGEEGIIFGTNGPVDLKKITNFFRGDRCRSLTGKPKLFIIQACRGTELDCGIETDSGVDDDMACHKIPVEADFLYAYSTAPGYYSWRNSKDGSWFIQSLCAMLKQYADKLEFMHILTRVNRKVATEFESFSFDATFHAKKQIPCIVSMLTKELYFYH
Procedure, shortened: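 Read-out is CASP3 mRNA level by TaqMan qRT-PCR in human HepaRG cells after 48 h chemical exposure. Eight half-log concentrations topping at 100 uM were tested in 0.5% DMSO; gain or loss was fitted relative to DMSO.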

[14] = read-out: Cytochrome P450 (CYP24A1), CYP24A1 (gene 1591); assay: LTEA_HepaRG_CYP24A1: Life Technologies and Expression Analysis (LTEA) Assay for Cytochrome P450 (CYP24A1) using HepaRG (AID 2283478)
Procedure, shortened: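 HepaRG, 48 h chemical exposure, 8-pt half-log CRC from 100 uM, 0.5% DMSO vehicle, duplicates. Endpoint: CYP24A1 mRNA by Fluidigm TaqMan qRT-PCR, normalized ACTB/GAPDH/POLR2A; gain/loss fit vs DMSO.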

[15] = read-out: Cytochrome P450 (CYP1A2), CYP1A2 (gene 1544); assay: LTEA_HepaRG_CYP1A2: Life Technologies and Expression Analysis (LTEA) Assay for Cytochrome P450 (CYP1A2) using HepaRG (AID 2283479)
Procedure, shortened: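 CYP1A2 transcript induction or loss, quantified by Fluidigm qRT-PCR against three housekeeping genes, was fitted bidirectionally against 0.5% DMSO controls. Human HepaRG cells received eight half-log concentrations from 100 uM over 48 h.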

[16] = read-out: cysteine-aspartic acid protease (CASP8), CASP8 (gene 841); assay: LTEA_HepaRG_CASP8: Life Technologies and Expression Analysis (LTEA) Assay for cysteine-aspartic acid protease (CASP8) using HepaRG (AID 2283480)
Procedure, shortened: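 CASP8 transcript measured by TaqMan qRT-PCR with ACTB/GAPDH/POLR2A normalization, after 48 h chemical exposure of HepaRG cells in serum-free induction medium. Eight concentrations, top 100 uM, half-log steps, 0.5% DMSO vehicle; fits in both directions versus DMSO.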

[17] = read-out: Cytochrome P450 (CYP2B6), CYP2B6 (gene 1555); assay: LTEA_HepaRG_CYP2B6: Life Technologies and Expression Analysis (LTEA) Assay for Cytochrome P450 (CYP2B6) using HepaRG (AID 2283481)
Procedure, shortened: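 HepaRG cells plated 48 h, switched to serum-free induction medium, then dosed 48 h (8 points, half-log from 100 uM, 0.5% DMSO). RNA isolated; CYP2B6 expression measured by qRT-PCR; gain or loss fitted relative to DMSO.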

[18] = read-out: Cytochrome P450 2C19 (Homo sapiens) (UniProt P33261); assay: LTEA_HepaRG_CYP2C19: Life Technologies and Expression Analysis (LTEA) Assay for CYP2C19 using HepaRG (AID 2283482)
Procedure, shortened: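 Transcript levels of CYP2C19 were quantified by qRT-PCR after HepaRG cells were treated for 48 hours with test chemicals up to 100 uM (eight half-log concentrations, 0.5% DMSO vehicle). Gain or loss of signal was fitted relative to DMSO.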

Measured: AC50

Sequence of Broad substrate specificity ATP-binding cassette transporter ABCG2 (Homo sapiens) (Q9UNQ0 whole entry, looked up): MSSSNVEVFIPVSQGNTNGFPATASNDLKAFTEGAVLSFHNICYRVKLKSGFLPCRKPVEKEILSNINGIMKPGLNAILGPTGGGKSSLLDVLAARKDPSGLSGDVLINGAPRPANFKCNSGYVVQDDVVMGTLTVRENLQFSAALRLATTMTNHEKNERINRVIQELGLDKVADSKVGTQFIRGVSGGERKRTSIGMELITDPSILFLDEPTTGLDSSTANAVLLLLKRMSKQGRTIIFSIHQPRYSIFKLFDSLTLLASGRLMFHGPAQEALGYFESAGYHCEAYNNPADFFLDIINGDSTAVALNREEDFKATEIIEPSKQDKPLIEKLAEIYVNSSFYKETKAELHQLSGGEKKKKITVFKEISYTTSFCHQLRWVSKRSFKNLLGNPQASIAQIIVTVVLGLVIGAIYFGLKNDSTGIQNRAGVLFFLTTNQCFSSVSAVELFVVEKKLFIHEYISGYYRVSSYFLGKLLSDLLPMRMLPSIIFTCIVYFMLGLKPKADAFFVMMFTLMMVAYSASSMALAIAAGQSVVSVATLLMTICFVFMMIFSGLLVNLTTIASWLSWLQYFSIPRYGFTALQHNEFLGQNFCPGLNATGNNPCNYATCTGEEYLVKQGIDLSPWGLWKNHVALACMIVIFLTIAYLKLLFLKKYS
Sequence of Apoptosis regulator Bcl-2 (Homo sapiens) (P10415 whole entry, looked up): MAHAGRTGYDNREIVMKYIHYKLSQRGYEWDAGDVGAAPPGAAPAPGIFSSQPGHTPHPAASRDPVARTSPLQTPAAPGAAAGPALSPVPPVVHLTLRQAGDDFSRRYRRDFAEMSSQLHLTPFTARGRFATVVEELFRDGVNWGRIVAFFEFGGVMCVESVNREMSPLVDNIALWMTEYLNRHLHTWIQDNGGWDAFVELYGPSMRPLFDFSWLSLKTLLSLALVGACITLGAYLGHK
Sequence of Cytochrome P450 2C19 (Homo sapiens) (P33261 whole entry, looked up): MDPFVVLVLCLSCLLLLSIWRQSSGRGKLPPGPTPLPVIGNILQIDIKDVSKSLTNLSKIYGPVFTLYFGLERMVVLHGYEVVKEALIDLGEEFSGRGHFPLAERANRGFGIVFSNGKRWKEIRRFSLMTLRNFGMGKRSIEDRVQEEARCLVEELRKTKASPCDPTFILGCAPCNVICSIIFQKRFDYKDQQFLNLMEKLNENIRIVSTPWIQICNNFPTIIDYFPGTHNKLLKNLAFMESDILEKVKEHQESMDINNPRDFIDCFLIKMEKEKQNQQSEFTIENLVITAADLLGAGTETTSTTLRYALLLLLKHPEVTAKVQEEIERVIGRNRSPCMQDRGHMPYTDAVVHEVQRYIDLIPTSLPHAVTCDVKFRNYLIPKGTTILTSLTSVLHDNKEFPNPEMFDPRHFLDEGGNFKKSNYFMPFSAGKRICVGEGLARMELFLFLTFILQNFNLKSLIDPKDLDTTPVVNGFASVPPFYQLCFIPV

CCn1nc(Cc2ccccc2)cc1C1CCN(C[C@H]2C[C@H](N(C)[C@@H](C(=O)O)C(C)C)C[C@@H]2c2cccc(F)c2)CC1
inactive: [1] | [2] | [3] | [5] | [7] | [8] | [9] | BCL2L11 (gene 10018) | [11] | [12] | [13] | Caspase-3 (Homo sapiens) | [14] | [16]
active: [4] 75.7 µM | [6] 23.8 µM | [10] 50 µM | [15] 79.9 µM | [17] 13.7 µM | [18] 17.6 µM

CCN(C(=O)c1cc(C)cc(OC[C@H](C)Nc2ccncc2)c1)C(C)C
inactive: [2] | [3] | [7] | [8] | [9] | BCL2L11 (gene 10018) | [12] | [14] | [16]
active: [1] 25.1 µM | [4] 33.8 µM | [5] 20.1 µM | [6] 6.7 µM | [10] 23.7 µM | [11] 55 µM | [13] 0.143 µM | Caspase-3 (Homo sapiens) 19.6 µM | [15] 12.7 µM | [17] 7.91 µM | [18] 8.16 µM

O=C(NS(=O)(=O)/C=C/c1ccccc1)c1ccc(F)cc1Cl
active: [1] 50 µM | [2] 4.56 µM | [10] 18.9 µM | [17] 0.459 µM | [18] 2.51 µM
inactive: [3] | [4] | [5] | [6] | [7] | [8] | [9] | BCL2L11 (gene 10018) | [11] | [12] | [13] | Caspase-3 (Homo sapiens) | [14] | [15] | [16]

CCCCCCCCCCCCc1ccccc1
inactive: [1] | [2] | [3] | [4] | [5] | [6] | [7] | [8] | [9] | [10] | BCL2L11 (gene 10018) | [11] | [12] | [13] | Caspase-3 (Homo sapiens) | [14] | [15] | [16] | [17] | [18]

Cc1[nH]cnc1C[C@H]1CCc2c(C)c3ccccc3n2C1=O
active: [1] 22.7 µM | [2] 31.3 µM | [4] 75.6 µM | [5] 54.4 µM | [8] 28 µM | BCL2L11 (gene 10018) 26.6 µM | [11] 19.6 µM | [12] 24.1 µM | [15] 5.56 µM | [16] 66.7 µM | [17] 29 µM | [18] 30.6 µM
inactive: [3] | [6] | [7] | [9] | [13] | Caspase-3 (Homo sapiens) | [14]
